Tests used:
Experiment in all cases: PBM binding z-score (relative to random genomic background probes); higher = stronger binding; sequences stand for … in GC…GCGATTGACAGCGTAGAATGAAGG
[1] = test system: FXR:RXRa (NR concentration 270 nM, RXRa partner concentration 90 nM)
Method in brief: (§1)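 Custom Agilent 4×180K protein-binding microarrays carried double-stranded probes, each with a 34-nt variable region. These regions held direct-repeat seeds, single-nucleotide variants, half-site ablations and random human genomic background sequences. Ligand-free nuclear receptor dimers were incubated on the arrays for 1 h, antibodies against each partner (one per run) detected binding, and scanned fluorescence was regression-normalized. Binding z-scores take the random background probes as reference.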

[2] = test system: LXRa:RXRa (NR concentration 270 nM, RXRa partner concentration 90 nM)
Method in brief: as §1

[3] = test system: LXRa homodimer (NR concentration 270 nM)
Method in brief: as §1

[4] = test system: LXRb:RXRa (NR concentration 270 nM, RXRa partner concentration 90 nM)
Method in brief: as §1

[5] = test system: LXRb homodimer (NR concentration 270 nM)
Method in brief: as §1

[6] = test system: PPARa:RXRa (NR concentration 270 nM, RXRa partner concentration 90 nM)
Method in brief: as §1

[7] = test system: PPARg:RXRa (NR concentration 180 nM, RXRa partner concentration 90 nM)
Method in brief: as §1

[8] = test system: PPARg:RXRa 270nM:90nM, anti-RXR (NR concentration 270 nM, RXRa partner concentration 90 nM)
Method in brief: as §1

[9] = test system: PPARg:RXRa 30nM:10nM, anti-RXR (NR concentration 30 nM, RXRa partner concentration 10 nM)
Method in brief: as §1

[10] = test system: PPARg:RXRa 90nM:30nM, anti-RXR (NR concentration 90 nM, RXRa partner concentration 30 nM)
Method in brief: as §1

Sequence	PBM binding z-score [1]	PBM binding z-score [2]	PBM binding z-score [3]	PBM binding z-score [4]	PBM binding z-score [5]	PBM binding z-score [6]	PBM binding z-score [7]	PBM binding z-score [8]	PBM binding z-score [9]	PBM binding z-score [10]
ACACACAGGTGATGAAGGTAACTCAGGCTATCAT	-0.0193	0.147	0.256	-0.0371	-0.0459	0.299	0.913	0.223	0.238	0.167
CAAACTAGGTCAAGCTCAAAGTCGGTTTGTGCCA	4.15	2.87	0.38	1.86	0.134	4.98	7.79	7.36	4.77	7.27
TCGAGTAGGTTAGTCGCGGCATTCAGCCAACATA	-0.279	-0.139	-0.606	-0.576	-1.32	0.228	-0.37	0.565	1.03	0.9
CCGAGTAGGTTCTGGGGCATTCAGGCAACGGTGA	-0.196	-0.351	-0.153	-0.391	-0.906	0.158	-0.108	0.645	-0.76	0.156
TCGTGTAGGTTACCAATGGGGCATTCAGCTTTCT	0.486	1.81	0.0515	1.44	0.0224	1.43	-0.0806	1.21	2.25	1.67
ACAGACAGGTGAGTGAAGATAACTCAGCTGGACG	-0.343	-0.53	-0.558	-0.776	-0.749	-0.453	0.887	-0.267	0.137	-0.0703
CGTCCAAGGTCAATGCTAGGGCAGTGAAAGCATT	6.49	4.8	0.528	3.57	0.446	5.03	3.68	4.65	1.05	3.08
CCTACTGGGCTAAGGTCATTGATCAGTCAAAGCA	3.85	3.94	1.87	3.49	-0.0794	4.26	3.54	4.28	1.41	3.47
CCTTACGGATCAAGGTTATAGCACGGGTGGTACG	0.336	0.57	0.38	0.5	0.21	0.917	0.684	0.188	-0.114	0.0556
TCTGTTAGGTCAGTTGGTCAGCTAACGAGCTGCC	2.18	1.74	0.264	1.37	2.71	1.99	0.27	2.47	3.02	2.76
AGAATGAGGTTATTAACATCAGGGAATTGCGGTC	1.93	1.61	0.0364	1.24	0.0777	2.63	1.32	1.34	0.42	0.938
GCTGCTAGGTGAGGTTGGTCAGCTAACGGGTACG	-0.483	-0.442	-0.661	-0.672	-0.761	-0.326	-0.331	-0.69	-1.04	-0.961
ACTAGCAGGCCGAGGGTCACTCAAGATTAGTCCG	0.88	1.52	-0.557	1.31	-0.725	2.71	3.61	4.99	2.21	4.78
CTCGAAAGTTCGGTTGAGGTGAGTATACGGATAA	0.279	0.2	-0.166	0.297	-0.341	0.506	-0.114	0.109	-0.0109	0.125
CCTTACGGGACACGAGGTTATAGCACGACGAGCG	0.657	0.725	0.391	0.535	-0.204	1.27	1.38	0.573	0.0152	0.477
TCGAGTAGGTTAGTGGGGGCATTCAGCCAACATA	1.28	1.52	0.619	3.73	6.59	2.68	2.05	3.03	1.76	2.53
GCTAGCAGGCAATTTGGGTCACTCAATGACGGGC	0.195	0.398	-0.578	0.171	-0.943	2.23	0.983	0.964	-0.305	0.409
CCTATTGGTTGACCATAAGGGCAACCGAAGCTCG	0.484	-0.0111	-0.255	0.153	-0.527	0.421	0.215	0.235	-0.263	-0.214
GATACAGGGTCAAGGCCAGTGTACGCGTATTGAT	6.59	4.26	-0.145	3.52	-0.211	5.6	5.69	5.76	2.44	4.1
GTACCGAGGTGAATAGGTCGTTGATGAGTAGGCG	1.03	0.978	-0.306	0.874	-0.778	2.68	1.86	2.13	0.147	0.886
AGAACGAGGGCACGCAGAGTTGATAGCAGAGTAG	1.14	0.811	-0.396	0.439	-0.647	2.54	2.51	2.28	0.386	1.35
CGTCCAAGGTCAGAAAGGTCAGTGAATGCCGAGT	5.85	5	3.05	4.56	0.524	4.94	3.36	4.31	0.967	2.8
ACAGACAGGTGCTGAAGGTAACTCAGGCTATCAT	-0.388	-0.633	-0.46	-0.677	-0.731	-0.462	0.398	-0.189	-0.203	-0.342
CCTACCGGGCCAAAGGTCATTGATTCCAATGCTC	4.82	5.29	3.7	4.97	0.797	5.89	9.76	9.09	7.65	9.83
ATCTCTAGGTAAAAGTTCACTGAATCCCGAGGAT	1.74	2.79	2.51	1.79	1.07	4.85	8.64	8.64	7.7	9.26

— the supplement of paper PMC6555819
